In PubChem BioAssay:
Calls of active or inactive are those of the source.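 Rule for the calls: active = inhibition above 20% together with a positive visual image hit; inconclusive = visual image hit but inhibition not above 20%; inactive = no visual image hit.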

Assay: inhibitors of TNFa-induced NFkB p65 translocation, primary screen, imaging, HUVEC, MLSMR starter and 10KST1 sets (AID 438);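 note: compound added about 3h40 before a 20 min TNFalpha stimulation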;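 for inhibition: signal is the nuclear over cytoplasmic p65 intensity ratio per well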
Settings: HUVEC TNFa-induced p65 nuclear translocation; cell count: measured here: nuclei count (cytotoxicity indicator), at 2.08 µM; inhibition: at 2 µM, stronger effect = higher value, 0% TNFa-plus-vehicle, 100% no-TNFa wells

| SMILES | inhibition | cell count |
| --- | --- | --- |
| CC(=O)Nc1cccc(OCC(O)Cn2cnc3ccccc32)c1 (stereo not given) | -20.4% (inactive) | 632 |
| Cc1ccc(N2CCN(CCc3nc4cc(NS(C)(=O)=O)ccc4n3C)CC2)cc1 | 7% (inactive) | 322 |
| COc1cc2c(cc1OC)C(c1cccnc1)CC(=O)N2 (stereo not given) | -7.4% (inactive) | 481 |
| COc1ccc(S(=O)(=O)N2CCCC(C(=O)N3CCCCCC3)C2)cc1 (stereo not given) | -5.2% (inactive) | 404 |
| COCCCNC(=O)CSc1ccc(Cl)cc1 | -1.8% (inactive) | 378 |
| CCOc1cc(C(=O)N(C)Cc2cc3ccccc3[nH]c2=O)cc(OCC)c1OCC | 0.6% (inactive) | 376 |
| CCOC(=O)CN1CC23C=CC(O2)C(C(=O)NC2CCCC2)C3C1=O (stereo not given) | 4.1% (inactive) | 671 |
| O=C(CN1C(=O)c2ccccc2C1=O)Nc1ccccc1C(=O)N1CCCC1 | 4% (inactive) | 407 |
| CCOC(=O)CSC1=C(C#N)C(c2ccc(C)o2)CC(=O)N1 (stereo not given) | 14.4% (inactive) | 557 |
| CCCSc1nc2c(cnn2-c2ccc(C)cc2)c(=O)[nH]1 | -5.8% (inactive) | 671 |
| Cc1cc(C(=O)N2CCN(c3ncccn3)CC2)cs1 | -0.7% (inactive) | 401 |
| Cc1cc(NC(=O)CSc2nc(CCC3CCCC3)nc3ccccc23)no1 | 3.5% (inactive) | 400 |
| CCCC(CCC)C(=O)NCCN1CCOCC1 | -2% (inactive) | 412 |
| CC(=O)NC(Cc1c[nH]c2ccccc12)C(=O)OCC(=O)Nc1cc(C)on1 (stereo not given) | 9.6% (inactive) | 505 |
| COc1ccccc1OCC(=O)NCC1CCCCC1 | -28.2% (inactive) | 394 |
